Here are results for 64 compounds from ChEMBL document CHEMBL3988442, “University of Dundee, Small-Polar-MMV Screening Library” (2021).

In all, about 48,000 compounds went through this assay and about 13,000 (27%) showed an effect of 50% or more. This is one part of the list.

For the assay, the system named is Wolbachia pipientis. Nature of the assay: Anti-Wolbachia Cell-Based Screen. Format: functional. The arrangement: scale not given: in the data most compounds retested in dose-response had high values. Conditions: 5 µM.
In the case of `CN(CCN1CCCCCC1)c1nccc(N2CCC(O)C2)n1` (centres undefined), the “Percent Effect” value was 17.45%.
The figure for `Cc1nc(CN2CCN(C(=O)CCc3cccc(Cl)c3)CC2)no1` is 2.234%; for `O=S(=O)(Cc1ccc(F)cc1)N1CCN(CC(O)C2CC2)CC1` (centres undefined) it is -13.11%.
As to `CN(C)C1CC2(CCN(C(=O)C3(C#N)CC3)CC2)c2ccccc21.O=C(O)C(F)(F)F` (centres undefined), the “Percent Effect” value is listed as 5.959%.
Take `CC(=O)Nc1ccccc1Sc1nc(Br)nn1C`: the “Percent Effect” value came to 114.6%.
For the compound `CNS(=O)(=O)c1ccc(C(=O)NCCNc2ncccn2)cc1`, the “Percent Effect” value was found to be 1.025%.
For the compound `COc1cc(F)ccc1-c1cc(N)ccn1`, the “Percent Effect” value worked out at -8.193%.
The figure for `O=c1[nH]c2nc(NCC3CCCO3)ncc2c(=O)n1-c1ccc(F)cc1` (centres undefined) is -3.035%.
Consider `CCCc1nnc(N2CCC(N3CCCC(O)C3)CC2)o1` (centres undefined), for which the “Percent Effect” value is 11.24%.
The figure for `CC(C)C(C(=O)N1CCC2(CC1)CN(C)C(=O)O2)c1ccccc1` (centres undefined) is -0.7993%.
The same measure for `Cn1ccnc1CN1CCC2(CC1)CC(N1CCCC1)c1ccccc12` (centres undefined): 116.8%; for `CCn1c(N)nc2cc(C(=O)N3CCCOCC3)cnc21`: -12.44%; for `CCS(=O)(=O)N1CCCC2(CCCN2C(=O)c2cn(C)cn2)C1` (centres undefined): 0.7731%.
As to `CO[C@@H]1CCN(Cc2nccn2C)[C@H]1Cc1cccnc1.O=C(O)C(F)(F)F.O=C(O)C(F)(F)F`, the “Percent Effect” value worked out at 5.954%.
As to `COc1ccc(OC)c(CN2CCCCCC2c2cccs2)c1` (centres undefined), the “Percent Effect” value is reported as -3.603%.
As for `CCCN(CC)C(=O)c1cc(Cn2c(C)nc3ccccc32)[nH]n1`, the “Percent Effect” value is 146%.
Regarding `CS(=O)(=O)c1nccn1Cc1ccc(OC(F)F)cc1`, the “Percent Effect” value is listed as -0.8084%.
Regarding `CN(C)C(=O)COCc1cncc2c1CCN(Cc1ccccc1)C2.O=C(O)C(F)(F)F.O=C(O)C(F)(F)F`, the “Percent Effect” value is -0.7445%.
For `NC(=O)CN1CCCC(C(=O)N2CCC(Oc3ncccn3)CC2)C1` (centres undefined), the “Percent Effect” value was -4.684%.
On to `O=C(Cc1ccc2c(c1)CCO2)N1CCCC1Cn1cccn1` (centres undefined), for which the “Percent Effect” value is recorded as 102%.
On to `COc1ncccc1CN1Cc2nnn(C)c2C(COCC2CC2)C1.O=C(O)C(F)(F)F.O=C(O)C(F)(F)F` (centres undefined), for which the “Percent Effect” value was found to be -15.9%.
The same measure for `Cc1cnn(C2CN(Cc3nc(-c4ccco4)no3)C2)c1`: -0.024%.
The figure for `O=C(NC[C@@H]1CCCO1)c1cc(Br)cnc1N1CCCCC1` is 112.6%.
Take `CCCc1cncnc1N1CCC(NCCc2nc(O)cc(O)n2)CC1`: the “Percent Effect” value is reported as 12.44%.
With `CSCc1ccc(CNC2CCCN(c3ccc(C)nn3)C2)o1` (centres undefined), the “Percent Effect” value worked out at 95.39%.
The same measure for `CC(C)(C)[S+]([O-])CCNC(=O)c1cccc2ncccc12` (centres undefined): -2.962%; for `COCC(=O)N1C[C@@H](C)[C@](O)(C(C)C)C1`: 101.1%.
`Cc1cnn(CCNCc2csc(-c3ccc(F)cc3)n2)c1`: the “Percent Effect” value amounted to 0.7899%.
In the case of `COC(C)(C)CNC(=O)C1CCC(=O)N(C2CCCC2)C1` (centres undefined), the “Percent Effect” value is given as -37.87%.
As for `O=C(CCN1CCOCC1)N1CCC(Cc2ccc(CO)cc2)C1` (centres undefined), the “Percent Effect” value stood at -13.67%.
For the compound `O=C(O)C(F)(F)F.O=C([C@H]1CC[C@@H]2[C@@H](CCN2Cc2nccs2)O1)N1CCOCC1`, the “Percent Effect” value stood at 110.8%.
Turning to `Cn1ncc(Cl)c1C(=O)NCCN1CCC(O)(c2ccc(F)cc2)CC1`, the “Percent Effect” value is 129.2%.
Turning to `Cc1cc(C)c(C#N)c(N2CCC(Cc3ccccc3)CC2)n1`, the “Percent Effect” value is -43.81%.
Consider `Cc1noc(C)c1C(=O)N1Cc2ncn(C)c2C(COCC2CC2)C1.O=C(O)C(F)(F)F` (centres undefined), for which the “Percent Effect” value is reported as 110.4%.
The figure for `Cc1noc(C)c1CN(C)C(=O)NC(C)c1cccs1` (centres undefined) is -8.281%; for `Cc1ccc(C(=O)N2C[C@@H]3CN(S(C)(=O)=O)CCO[C@@H]3C2)s1` it is -10.28%.
The same measure for `CC(C)OC(=O)CC(NC(=O)CCn1cccn1)c1ccccc1` (centres undefined): -19.71%.
The figure for `CN(C)C(=O)N1C[C@H]2CCC[C@@]2(COc2ccccn2)C1.O=C(O)C(F)(F)F` is -14.43%; for `Fc1cccc(N2CCc3ncnc(C4CC4)c3CC2)c1` it is 8.314%; for `c1cc(NCc2ccsc2)cc(-c2nnc[nH]2)c1` it is -4.767%.
On to `Cc1occc1C(=O)N1CCc2c(CNc3ncccn3)cncc2C1.Cl`, for which the “Percent Effect” value is given as -10.41%.
The same measure for `Cc1ccc(-c2nc(CNC3CCc4ncnn4C3)co2)c(C)c1` (centres undefined): -0.6319%; for `N#Cc1ccccc1OCCN1CCCCC1Cn1cncn1` (centres undefined): -1.923%; for `COCCCC(=O)N1CCC(Nc2cccnn2)CC1`: 100.5%.
The figure for `COC(=O)c1cccc(S(=O)(=O)NC(=O)COC2CCCC2)c1` is 86.25%; for `O=C(c1cscn1)N1C[C@@H](Oc2cccnc2)[C@H]2OCCC[C@H]21` it is 101.6%; for `Cc1cc(C(=O)NCCN2CCN(S(C)(=O)=O)CC2)no1.Cl` it is 11.14%.
Take `COCC(=O)NCc1cc(=O)n2c(n1)CN(Cc1ccoc1)CCC2`: the “Percent Effect” value came out at 84.57%.
The same measure for `COCCNc1nnc(-c2ccccn2)s1`: 158.8%; for `CC(=O)c1cc(CC(=O)N2CCCC2c2nc(C(C)C)no2)cs1` (centres undefined): -13.65%; for `CC(NC(=O)c1cccnc1N(C)C)c1ccccc1Br` (centres undefined): 9.946%.
For `CCCN1C[C@H]2CC[C@@H]1CN(Cc1cccc(-n3cccn3)c1)C2`, the “Percent Effect” value was -7.313%.
The same measure for `Cc1ccccc1CSc1nc(=O)n(CCO)c2c1CCC2`: 18.09%.
The figure for `CC(C)Cc1noc(CN2CCC(C(=O)NCC3CCCO3)CC2)n1` (centres undefined) is 11.96%; for `CNc1ccc(CC2CCCN(C(=O)c3cccc(C)n3)C2)nn1` (centres undefined) it is 125.2%; for `Cc1nc(CN2CCCN(C(=O)c3sccc3C#N)CC2)cs1` it is 111.7%.
The figure for `O=C(NC1CCCN(CCc2ccccc2)C1)c1ccccn1` (centres undefined) is 90.98%; for `CCOCC(=O)N1CCC(c2nccn2CC2CC2)CC1` it is 4.34%.
For `Cc1nccc(CNS(=O)(=O)N(C)Cc2ccc(Cl)cc2)n1`, the “Percent Effect” value is reported as -3.155%.
The figure for `Cc1cc(C(=O)N2CCc3ncnc(-c4cnn(C)c4)c3CC2)c(C)o1` is 88.25%; for `COc1cccc(Cn2c(C3CCNCC3)cc3cccnc32)c1.Cl` it is 140.1%; for `Cc1nc(C)n(CC2CCCN(c3ncnc4[nH]ccc34)C2)n1` (centres undefined) it is 6.618%.
The figure for `Cc1nc([C@@H]2C[C@H]3CN(Cc4ccc5c(c4)OCO5)C[C@H]3O2)no1` is -16.45%; for `O=C(O)C(F)(F)F.O=C(O)C(F)(F)F.O=C(O)C(F)(F)F.c1cncc(C[C@H]2[C@H](N3CCOCC3)CCN2Cc2cccs2)c1` it is -5.101%.
